In PubChem BioAssay (NCI):
About 79,000 compounds went through this panel and 15% of them were active in at least one assay; those are over-represented in the sample as a whole. Active and inactive are the calls of the source. Cut-off read from the data, not from the text of the source: active = growth inhibition above about 70%; inactive = the rest.

What was measured:
[1] = NCI Yeast Anticancer Drug Screen. Data for the rad50 strain (AID 155);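 note: 0% = growth of vehicle-only cultures of the same strain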; details: S. cerevisiae rad50 strain growth inhibition; at 50.0 µM; active compounds read high
Procedure, shortened: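 Readout: growth inhibition relative to vehicle-treated cultures. Compound exposure was carried out in a genetically defined yeast strain deficient in DNA damage repair.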

[2] = NCI Yeast Anticancer Drug Screen. Data for the mec2-1 strain (AID 157); details: S. cerevisiae mec2-1 strain, at 50.0 µM, active compounds read high
Procedure, shortened: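 Test agents were screened against the mec2-1 yeast strain, with defined DNA repair or cell cycle alteration. Growth was scored as inhibition against vehicle-only controls.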

[3] = NCI Yeast Anticancer Drug Screen. Data for the sgs1 mgt1 strain (AID 161);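 note: 0% = growth of cultures given vehicle only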; details: S. cerevisiae sgs1 mgt1 strain, at 50.0 µM, active compounds read high
Procedure, shortened: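 Read-out: growth inhibition vs vehicle controls. Cells: mutant yeast strain deficient in DNA damage repair.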

[4] = NCI Yeast Anticancer Drug Screen. Data for the cln2 rad14 strain (AID 165);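 note: 0% = growth equal to vehicle treated cultures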; details: S. cerevisiae cln2 rad14 strain, at 50.0 µM, active compounds read high
Procedure, shortened: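 Growth of compound-exposed yeast (cln2 rad14 genotype) measured and expressed as inhibition relative to vehicle.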

[5] = NCI Yeast Anticancer Drug Screen. Data for the bub3 strain (AID 167); details: S. cerevisiae bub3 mutant strain, at 50.0 µM, active compounds read high
Procedure, shortened: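 Readout: yeast growth inhibition, expressed relative to vehicle-only wells. The test organism is a mutant strain from a panel with lesions in DNA repair or checkpoint genes.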

[6] = NCI Yeast Anticancer Drug Screen. Data for the mlh1 rad18 strain (AID 175); details: S. cerevisiae mlh1 rad18 strain growth inhibition; at 50.0 µM; active compounds read high
Procedure, shortened: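 In this whole-cell yeast screen, a strain with altered DNA damage repair is challenged with compound, and its growth is measured against matched vehicle-treated controls.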

Measured: growth inhibition

Cc1cc([N+](=O)[O-])cnc1Cl
inactive: [1] -14.1% | [2] -22.2% | [3] -11.6% | [4] -15.9% | [5] 12% | [6] -16.8%

OCC1OC(n2cnc3[nH]cnc(=S)c32)C(O)C1O (configuration not stated)
inactive: [1] 4.3% | [2] 14.2% | [3] 0.35% | [4] 1.05% | [5] -6.35% | [6] 14.7%

N#CC(c1ccccc1)N(CCCCCCN(C(=O)c1ccccc1)C(C#N)c1ccccc1)C(=O)c1ccccc1 (configuration not stated)
inactive: [1] 17.1% | [2] 37% | [3] 20.3% | [4] 13.1% | [5] 40.4% | [6] -29.1%

O=C(OCc1ccccc1)N(Cc1ccccc1)S(=O)(=O)c1ccccc1
inactive: [1] 26.1% | [2] 34.8% | [3] 14.9% | [4] 5.5% | [5] 13.6% | [6] 0.4%

Cn1cncc1CC1COC(=O)C1C(O)c1ccccc1 (configuration not stated)
inactive: [1] 11% | [2] 8.45% | [3] -14.2% | [4] -1.5% | [5] -26.9% | [6] -53.9%

CCOC(=O)C1(C(=O)OCC)CC(CCC#N)(CCC#N)C(=O)C(CCC#N)(CCC#N)C1
inactive: [1] -2.15% | [2] -5.5% | [3] 1.55% | [4] -3.1% | [5] -11.4% | [6] -26.8%

O=C1O/C(=C(\Br)c2ccc([N+](=O)[O-])cc2)c2ccccc21
inactive: [1] 30.4% | [2] -27.4% | [3] 19.4% | [4] 0.85% | [5] -5.9% | [6] 1.05%

CCOC(=O)/C=C(\Nc1ccc(C(c2ccccc2)(c2ccccc2)c2ccccc2)cc1)C(=O)OCC
inactive: [1] 38.2% | [2] 9.9% | [3] 32% | [4] 20.2% | [5] -7.3% | [6] 27.1%

C#CCNC(=O)NC(CCCCNC(=O)OCc1ccccc1)C(=O)OCc1ccccc1 (configuration not stated)
inactive: [1] -7.05% | [2] 2.9% | [3] -10.8% | [4] 10.3% | [5] 3.55% | [6] -4.8%

N#Cc1cc(-c2ccccc2)c[nH]c1=O
inactive: [1] -8.55% | [2] -1.45% | [3] -4.6% | [4] -36.9% | [5] -1.25% | [6] -1.55%

O=[N+]([O-])c1ccc(Cn2on2-c2ccccc2)cc1
inactive: [1] 8.55% | [2] 21.1% | [3] 9.1% | [4] -16.7% | [5] 24.4% | [6] -23.9%

O=C(/C=C/c1ccccc1)Nc1cc(Cl)ccc1Cl
inactive: [1] 4.75% | [2] 26.1% | [3] 22.6% | [4] -7.3% | [5] 31.8% | [6] 17.6%

CCCCCCCCCCCCCCCCc1c(C(=O)OC)[nH]c(=S)[nH]c1=O
inactive: [1] -49% | [2] -18.2% | [3] -21.9% | [4] -2.8% | [5] -29.1% | [6] -11.3%

N#CCCC1C(C#N)C2CC1C1C3C=CC(C3)C21 (configuration not stated)
inactive: [1] 9.1% | [2] 11.2% | [3] 30.5% | [4] 28.5% | [5] -4.5% | [6] 26.2%

CC(O)(c1cccc(OCc2ccccc2)c1)c1ccccn1 (configuration not stated)
inactive: [1] 12.3% | [2] 0.05% | [3] 5.7% | [4] -11.4% | [5] -6.15% | [6] -7.8%

c1ccc(CNc2ncccn2)nc1
inactive: [1] 21.8% | [2] 7.45% | [3] 40.7% | [4] 7.35% | [5] -10% | [6] 11.4%

O=C(Nc1nc2ccc([N+](=O)[O-])cc2s1)C(=O)C(C(=O)c1ccccc1F)C1OC(=O)c2ccccc21 (configuration not stated)
inactive: [1] 29.8% | [2] 39.6% | [3] 59.5% | [4] 25.6% | [5] 38.5% | [6] 27.8%

CCCCN(CCCC)CCNC(c1ccc(Cl)cc1)c1ccc(OC)cc1 (configuration not stated)
inactive: [1] 14.5% | [2] 4.3% | [3] 4.45% | [4] -7.85% | [5] 8.35% | [6] 33.4%

CCOC(=N)c1cn(C2OC(CO)C(O)C2O)c2nc[nH]c(=O)c12 (configuration not stated)
inactive: [1] 3.35% | [2] -5.25% | [3] 11.2% | [4] 23.4% | [5] 16.2% | [6] 0.4%

CC1COC(C)(C)O1 (configuration not stated)
inactive: [1] 19.3% | [2] -31.6% | [3] 16.4% | [4] 0.65% | [5] 8% | [6] 11.2%

CCOC(=O)CN1CC(C2=C(O)CN(CC(=O)OCC)C2=O)=CC1=O
inactive: [1] 0.75% | [2] 9.7% | [3] -12.6% | [4] 29.1% | [5] 9.55% | [6] -27%

CCOC(=O)c1c(-c2ccc(OC)cc2)c(C#N)c(=S)n(C2OC(CO)C(O)C(O)C2O)c1-c1ccccc1 (configuration not stated)
inactive: [1] 6.7% | [2] -29% | [3] -20% | [4] -11.6% | [5] -12.4% | [6] 2.95%

CC(C)/C(Cl)=N/OC(=O)Nc1ccc(Br)cc1
inactive: [1] 34.6% | [2] 47.5% | [4] 24.1% | [5] 69.3%
active: [3] 90.5% | [6] 81.8%

CCOC(=O)/C=C(/O)CC(=O)OCC.[Cu+2]
inactive: [1] -11.8% | [2] -1.8% | [3] -5.7% | [4] -21% | [5] -17.1% | [6] -0.45%

CCCN(CCC)c1ccc(C(=O)c2ccccc2)cc1
inactive: [1] -12.4% | [2] -3% | [3] -1% | [4] -33.8% | [5] 18.6% | [6] -6%

CC(=O)Nc1ncc(Sc2ccc([N+](=O)[O-])cc2)s1
inactive: [1] -6.5% | [2] -30.9% | [3] -8.35% | [4] 15.3% | [5] -11.8% | [6] 5.65%

O=Cc1ccc(C=O)cc1
inactive: [1] 22.6% | [2] -3.35% | [3] 26.9% | [4] 11.9% | [5] 14.2% | [6] 32.5%

CCNC(=O)COc1ccc(Cl)cc1C(C)C
inactive: [1] -2.65% | [2] 7.75% | [3] 15.4% | [4] 18.8% | [5] -0.8% | [6] 0.7%

C(=C\c1csnn1)/c1ccc(/C=C/c2csnn2)cc1
inactive: [1] -18% | [2] 15.9% | [3] 7.7% | [4] 11.9% | [5] 5.3% | [6] -8.2%

CCO/C(C)=N/n1c(C)nc2[nH]ncc2c1=O
inactive: [1] 1.55% | [2] -10.8% | [3] 5.55% | [4] -6.45% | [5] 11.7% | [6] 17.9%

C=CCN1C(SC)=NC(=O)C1(c1ccccc1)c1ccccc1
inactive: [1] 14.8% | [2] 9.95% | [3] 8.75% | [4] -10.2% | [5] 10.2% | [6] 22.8%

O=C1OC(c2ccccc2)C=C1Nc1ccccc1 (configuration not stated)
inactive: [1] 9.55% | [2] 12.4% | [3] -3.05% | [4] -12.1% | [5] 17% | [6] 9.4%

O=C1CCC(C(Sc2ccccc2)(Sc2ccccc2)Sc2ccccc2)C1 (configuration not stated)
inactive: [1] -5.05% | [2] -21.7% | [3] -22% | [4] -7.2% | [5] -1.55% | [6] -41.4%

N=C(N)c1cc(Cl)c(OCc2ccccc2)c(Cl)c1
inactive: [1] 9.7% | [2] -12.7% | [3] 1.15% | [4] -10.7% | [5] 3.85% | [6] 12.8%

O=C(CC/C(CC(=O)c1ccc(Cl)cc1)=N\O)Nc1cccc(Cl)c1
inactive: [1] -31.9% | [2] -2.4% | [3] -6.45% | [4] -3.85% | [5] 0.7% | [6] -11.6%

S=C1CSc2c(ccc3ccccc23)N1
inactive: [1] -30.8% | [2] -14.8% | [3] 19.2% | [4] 4.95% | [5] 19.9% | [6] -9.4%

CCCCCCCCCCCCCCCCCC(=O)OCC(COC(C)=O)OC(C)=O (configuration not stated)
inactive: [1] -3.45% | [2] -5.05% | [3] -3.8% | [4] -46.1% | [5] -1.2% | [6] 4.8%
